Screening results (PubChem)
Sampled rows, rich in hits. Any-hit rate of the full collection: about 2.4%.
D2 PAM-1 – positive allosteric modulators of human D2 dopamine receptor; AID 624464; 360,000 tested, 0.23% active; potentiation, % (concentration not given with the values); DiscoveRx D2 beta-arrestin cells, luminescence, 90 min; 100% = 57 uM dopamine signal; in the data active means potentiation above about 50%
Target sequence (P14416 whole entry, looked up): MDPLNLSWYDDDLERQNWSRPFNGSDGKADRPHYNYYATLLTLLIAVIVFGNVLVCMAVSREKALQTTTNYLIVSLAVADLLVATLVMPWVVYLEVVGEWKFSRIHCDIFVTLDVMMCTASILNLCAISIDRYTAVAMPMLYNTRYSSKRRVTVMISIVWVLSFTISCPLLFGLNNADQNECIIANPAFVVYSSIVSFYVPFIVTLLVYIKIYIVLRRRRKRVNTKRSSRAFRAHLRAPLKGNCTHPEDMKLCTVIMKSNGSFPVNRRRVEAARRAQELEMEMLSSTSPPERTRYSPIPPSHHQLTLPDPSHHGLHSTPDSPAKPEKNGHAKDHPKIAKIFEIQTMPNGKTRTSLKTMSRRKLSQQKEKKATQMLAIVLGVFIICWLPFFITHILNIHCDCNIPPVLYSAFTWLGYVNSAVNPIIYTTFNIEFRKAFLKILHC
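D2 cells co-treated with compound plus 50 nM dopamine (EC20) for 90 min at 37 deg C to detect potentiation. Beta-arrestin recruitment was read as enzyme-fragment luminescence after 1 h at ambient temperature. Full response was set by 57 uM dopamine.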
D2 ag-1 – human D2 receptor agonism in beta-arrestin assay; P14416; 360,000 tested, 0.084% active; DiscoveRx PathHunter D2 beta-arrestin, luminescence, 90 min; 100% = 57 uM dopamine signal; activation, % (concentration not given with the values); AID 624465; in the data active means activation above about 40%
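DiscoveRx PathHunter D2 beta-arrestin cells (2,100/well) attached overnight, then compound-stimulated 90 min at 37 C in HBSS/10 mM HEPES/0.1% Tween-20 buffer; beta-galactosidase complementation read by luminescence after 1 h at ambient temperature. Dopamine 57 uM final (EC100) as control.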
D2 antagonist – D2 dopamine receptor (human) antagonism | P14416 | HEK293 TREx D2 cells, calcium flux, dopamine EC80 | inhibition, % at 10 µM | 340,000 tested, 2% active; in the data active means inhibition above about 30%; inactive means below that, where a call was filed
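HEK293 T-REx D2 cells, tet-induced, calcium dye no-wash. Cpd pintool add, 180 s kinetic, then EC80 DA, 180 s kinetic. Ca flux read.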
D2 ag-2 – agonists of human D2 dopamine receptor. P14416. HEK293 T-REx D2 cells, calcium flux agonist mode. activation, % at 2 µM. 340,000 tested, 0.53% active. AID 485358;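 active means activation over 3 SD above normal in the single-dose calcium agonist read, cut at about 30% in these data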
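Agonism scored from kinetic calcium signal (1 read/sec, 180 s) following compound pin transfer, after a 10 s baseline. Cells: HEK293 Trex line expressing inducible D2 receptor coupled to calcium, dye-loaded after overnight culture at 30 C.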
D2 PAM-2 – positively modulates the human D2 dopamine receptor allosterically; 340,000 tested, 0.34% active; potentiation, % at 10 µM; P14416; AID 485347; HEK293 T-REx D2, calcium flux, EC20 dopamine potentiation;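 active means potentiation over 3 SD above the plate norm, cut at about 30% in these data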
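Using a no-wash calcium dye in inducible, force-coupled HEK293 Trex cells expressing D2, we tracked fluorescence each second for 180 s after compound, then for 180 s after EC20 dopamine to detect augmented signalling.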
Large screens that a line does not name were inactive.

COc1ccc(C(=O)NCCC2=CCCCC2)cc1	none
CCOc1ccc(CCNC(=O)CSCC(=O)Nc2ccc(OC)cc2)cc1OCC	D2 antagonist 31.4
O=C(CSc1nnc(-c2ccc(Br)o2)n1Cc1ccccc1)c1ccccc1F	D2 PAM-2 71.1
Cc1cc(N2CCCC2)ccc1/C=C1/C(=O)N(C)C(=S)N1C	D2 antagonist 59
CCOc1ccc(CNC(=O)C2CCCN(S(=O)(=O)c3ccc4c(c3)CCCC(=O)N4)C2)cc1 (centres undefined)	none (no result: D2 PAM-1, D2 ag-1, D2 antagonist)
CNCc1c(OCc2ccc(F)cc2)ccc2ccccc12	D2 antagonist 74
Cc1c(C(=O)N(C)c2cccc(C(F)(F)F)c2)sc2nc3n(c(=O)c12)CCCCC3	none (no result: D2 PAM-1, D2 ag-1, D2 antagonist)
O=C(NC1CCN(Cc2ccc(F)cc2)CC1)c1ccccc1	D2 antagonist 115
CC(=NNC(=S)N1CC2CCC(CC2)C1)c1cnccn1	D2 PAM-1 97, D2 ag-1 inconclusive (no result: D2 antagonist, D2 ag-2, D2 PAM-2)
COc1ccc(C(C)C)cc1S(=O)(=O)NCCc1c(C)[nH]c2ccc(C)cc12	none (no result: D2 PAM-1, D2 ag-1, D2 antagonist, D2 PAM-2)
COc1ccc(OC)c(NC(=O)c2cnc(N3CCCCC3)c3ccccc23)c1	none (no result: D2 PAM-1, D2 ag-1, D2 antagonist)
O=C(Nc1cccc(S(=O)(=O)N2CCOCC2)c1)c1ccc(N2CCCC2=O)cc1	none
O=C(Nc1ccc(F)cc1)N1CCn2c(nc3ccccc32)C1	D2 antagonist 33
Cc1oc2ncn(CC(C)C)c(=O)c2c1C(=O)NCCc1ccc(Cl)cc1	none (no result: D2 PAM-1, D2 ag-1, D2 antagonist)
COC(=O)N/N=C\c1c(C)[nH]n(-c2ccccc2)c1=O	none
COc1cc(NC(=O)CCCC(=O)OCC(F)(F)C(F)F)nc(OC)n1	D2 antagonist 52
COc1ccc(C(=O)/C=C/Nc2ccc([N+](=O)[O-])cc2C)c(OC)c1	none
COc1ccc(OC)c(NC(=O)NC2CCCCCCC2)c1	none
CCCCn1c(SCC(=O)c2ccc(O)cc2O)nc2cc(S(N)(=O)=O)ccc21	D2 antagonist 32
COc1cccc(Oc2nc(-c3ccccc3O)nc3ccccc23)c1	D2 antagonist 43
Cc1ccc2c(c1)C1(C(=O)N2C)N2CC3(C)CN1CC(C)(C2)C3=O (centres undefined)	D2 PAM-2 33
Cc1nc2nc(SCC(=O)c3cccc([N+](=O)[O-])c3)[nH]c2cc1Br	D2 antagonist 38
O=C(NCc1ccc2c(c1)CCN2C(=O)c1ccc(F)cc1)c1ccco1	none (no result: D2 PAM-1, D2 ag-1, D2 antagonist)
CCc1ccccc1NC(=O)c1cnc2scc(C)n2c1=O	none (no result: D2 antagonist, D2 ag-2, D2 PAM-2)
Cc1cccc(N2CCN(C(=O)c3cccn3-c3nnc(N4CCCCC4)s3)CC2)c1C	none (no result: D2 PAM-1, D2 ag-1, D2 antagonist)
Cc1ccc(NS(=O)(=O)c2ccc(-c3cc(C)no3)cc2)c(Br)c1	none (no result: D2 PAM-1, D2 ag-1, D2 antagonist)
Cc1ccccc1NC(=O)c1ccno1	D2 antagonist 31.7
COc1cccc(OC)c1OCCCCN1CCCC1	none
CN(CC1CCN(CCc2cccc(C(F)(F)F)c2)CC1)C(=O)c1ccc(F)cc1	D2 antagonist 58
COc1ccc(N2CCN(C(CNC(=O)C(=O)NCc3ccc(F)cc3)c3cccnc3)CC2)cc1 (centres undefined)	none (no result: D2 PAM-1, D2 ag-1, D2 antagonist)
Cc1nn(Cc2ccc([N+](=O)[O-])cc2)c(=O)n1-c1c(F)cccc1F	D2 antagonist 36.9
C/C(O)=C(/C=Nc1ccccc1)C(=O)Nc1ccccc1	D2 antagonist 33
COc1cc(NC(c2ccccc2)c2ccccc2)cc(OC)c1OC	none
Cc1ccc(C)c(Cn2c(=O)n(C(C)C)c(=O)c3oc4ccccc4c32)c1	none (no result: D2 PAM-1, D2 ag-1, D2 antagonist)
COc1cc(S(=O)(=O)N2CCCCC2)ccc1NC(=O)c1ccncc1	D2 antagonist 37
Cc1ccc(OCCCCN2CCc3ccccc3C2)c(C)c1	D2 antagonist 76
O=C(NC1CCN(Cc2ccc3ccccc3c2)CC1)c1ccccc1	D2 antagonist 51
Cn1c(CN2CCCC2)nc2cc(NS(=O)(=O)c3ccc(Cl)cc3)ccc21	D2 antagonist 69
CC(C)(C)C(=O)COC(=O)CCc1nc2ccccc2[nH]c1=O	D2 antagonist 31
O=C1C2C3C=CC(CC3)C2C(=O)N1c1ccc([N+](=O)[O-])cc1 (centres undefined)	none
O=C(C1CCN(S(=O)(=O)Cc2ccccc2)CC1)N1CCN(c2ccc(F)cc2)CC1	none (no result: D2 PAM-1, D2 ag-1, D2 antagonist)
CC1CCN(CCOc2ccc(Cl)c(Cl)c2)CC1	D2 antagonist 84
O=C(Nc1cccc(Cl)c1)c1cnc2sc(N3CCCC3)nn2c1=O	none (no result: D2 PAM-1, D2 ag-1, D2 antagonist)
